From the supplement of paper PMC5662767
Structures can show the parent of a compound that is named as a salt.

Tested on: Drosophila S2 cl14 SmoIP sensor cells
Test: normalized SmoIP GFP fluorescence (untreated unstimulated = 0%, untreated Hh-stimulated = 100%); higher = more Smo activation sensor fluorescence
Details: compound concentration: 2 uM, 24 h
[1] = stimulation: Hh conditioned medium (+Hh)
[2] = stimulation: mock conditioned medium (-Hh)
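Further: flow cytometry read-out as median GFP intensity of gated cells, compounds added 30 min before Hh-conditioned or mock medium, mock-treated cells serving as unstimulated baseline.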

| SMILES | normalized SmoIP GFP fluorescence [1] [%] | normalized SmoIP GFP fluorescence [2] [%] |
| --- | --- | --- |
| N[C@@H](CC(=O)N1CCn2c(nnc2C(F)(F)F)C1)Cc1cc(F)c(F)cc1F [Sitagliptin] | 103 | -1.74 |
| Cn1cnc2c(F)c(Nc3ccc(Br)cc3Cl)c(C(=O)NOCCO)cc21 | 126 | 42.9 |
| COc1cc2c(cc1OC)[C@@H]1Cc3ccc(OC)c(OC)c3CN1CC2 [rotundine] | 160 | 12.5 |
| CN(C)CCC=C1c2ccccc2CCc2ccccc21 [amitriptyline-hydrochloride] | 104 | -3.27 |
| CCOC(=O)c1ncn2c1CN(C)C(=O)c1cc(F)ccc1-2 [Flumazenil] | 110 | 1.57 |
| Cc1c(CN2CCN(C(=O)[C@H](C)O)CC2)sc2c(N3CCOCC3)nc(-c3cnc(N)nc3)nc12 | 69.8 | -4.35 |
| CC(C)OC(=O)C1=CN(C(=O)c2ccc(F)c(F)c2)CC(C)(C)c2c1[nH]c1ccccc21 | 117 | 12.5 |
| CC(C)CC(=O)Nc1n[nH]c2c1CN(C(=O)C1CCN(C)CC1)C2(C)C | 41.2 | 20.1 |
| O=C(Nc1ccccc1)N1CCN(c2nc(-c3ccccc3)ns2)CC1 | 104 | -0.889 |
| CNC(=O)c1ccc2cc([C@@]3(O)CCn4cncc43)ccc2c1 | 104 | -1.56 |
| Cc1nn(-c2ccccc2)c(C)c1C=NN1CCN(Cc2ccccc2)CC1 [sant-1] | 103 | -2.59 |
| COC(=O)C1=C(C)NC(C)=C(C(=O)OC(C)C)C1c1cccc2nonc12 (stereo unspecified) [Isradipine(Dynacirc)] | 112 | 3.72 |
| CCN(CC)C(=O)/C(C#N)=C/c1cc(O)c(O)c([N+](=O)[O-])c1 [entacapone] | 106 | -3.05 |
